Screens (PubChem)
Choline anaer gr: growth inhibitors of anaerobic choline-fed gram-negatives, minimal medium, absorbance; calls only; 55,000 compounds, 0.2% hits; Gram-negative bacterium anaerobic choline minimal medium; active compounds read low; AID 1963822, 2024; call rule not given here
Numbers without * were called inactive; i = inactive; + = active, no number; ! = a repeat was not active. This is one part of a sample in which hits are shown more often than they occur.

SMILES	Choline anaer gr
CCOc1ccc(-c2ccc(OCCNC(=O)c3ccc(C)cc3)nn2)cc1	i
Cc1ccc(-c2cc(C(=O)N3CCN(C)CC3)[nH]n2)cc1C	i
CCc1ccc(CNc2nc(-c3nnc(-c4ccc(C)cc4)o3)nc3ccccc23)cc1	i
OCC1O[C@H]([S-])[C@@H](O)C(O)[C@@H]1O.[Au+] (some centres undefined)	+
Cc1ccc(CSc2nnc3c(S(=O)(=O)N4CCCC4)cccn23)cc1	i
Cc1sc2cc(C(=O)N3CCC(N4CCCCC4)CC3)[nH]c2c1CN1CCCCC1	+
COc1cccc(OC)c1C(=O)Nc1cccc(-c2nc3cccnc3s2)c1	i
CCc1ccc(NC(=O)CSc2nc(-c3ccc(C(C)C)cc3)no2)cc1	i
Cn1cc(C2=C(c3cn(CCCSC(=N)N)c4ccccc34)C(=O)NC2=O)c2ccccc21	i
CN(C)CC/C=C1\c2ccccc2Sc2ccc(Cl)cc21	i
Cc1cc(C)cc(NC(=O)CC2(CC3=NS(=O)(=O)c4ccccc4N3)CCCC2)c1	i
O=C(NC(c1ccccc1)c1ccccc1)c1nc[nH]c1C(=O)NCc1ccccn1	i
CN(C)c1ccc(NC(=O)c2ccccc2Cl)c(C(=O)O)c1	+
CC/C=C\C/C=C\C/C=C\CCCCCCCC(=O)O	i
CCCCC/C=C\C/C=C\C/C=C\C/C=C\CCCCCC(=O)O	i
COc1cccc(NC(=O)C2CCCN2S(=O)(=O)c2cccc3nsnc23)c1 (centres undefined)	i
CCOc1cc(C2NCCc3c2[nH]c2ccc(Cl)cc32)ccc1O (centres undefined)	+
CN(C)CCC=C1c2ccccc2Sc2ccc(Cl)cc21	+
CCN1CCN(c2nc3ncn(CC(N)=O)c(=O)c3s2)CC1	i
CCOC(=O)c1ccccc1NC(=O)Cn1c(=O)c(CNc2ccc(C)cc2)cc2ccc(OC)cc21	i
CC(C)(C)c1csc(-c2csc(S(=O)(=O)Nc3ccc(Cl)cc3F)c2)n1	+
Cn1c(CCNC(=O)C2CCCC2)nc2cc(NC(=O)c3cccnc3)ccc21	i
Cc1cc(C)n(-c2cc(NCc3cccc(Br)c3)ncn2)n1	i
CCCCC[C@H](O)/C=C/[C@H]1[C@H](O)CC(=O)[C@@H]1CCCCCCC(=O)O	i
O=C(NC1CCCC1)C1CCCN(C(=O)c2ccc(NS(=O)(=O)c3ccccc3)cc2)C1 (centres undefined)	i
SMILES	Choline anaer gr
O=C(CCc1ccccc1)N1CCCN(C(=O)Nc2ccc(S(=O)(=O)N3CCCC3)s2)CC1	i
O=C(CCn1ccc(=O)[nH]c1=O)Nc1nc2c(s1)CN(Cc1ccccc1)CC2	i
CC(C)c1nnc(-c2ccc(S(=O)(=O)N3CCCCC3)o2)o1	i
CCSc1nnc(-c2nn(C)c3c2CN(S(=O)(=O)c2ccc(OC)c(Cl)c2)CC3)n1CC	i
CCn1nnc2c(NCc3ccco3)ncnc21	i
NC[C@@H]1O[C@H](c2ccccc2)Cc2c1ccc(O)c2O	i
O=C(CC1CCCCC1)Nc1cc(F)c2nc(N3CCOCC3)ccc2c1	i
Cc1ccc(NS(=O)(=O)c2cc(-c3cc(C(F)(F)F)on3)sc2C)c(C)c1	i
Cc1noc(C)c1C1CCCN1C(=O)c1cc(C2CC2)on1 (centres undefined)	+
CCCc1nnc(-c2cc3ccccc3n2CC(=O)N2CCCCC2)o1	i
CC1(C)S[C@@H]2[C@H](NC(=O)Cc3ccccc3)C(=O)N2[C@H]1C(=O)O	i
CCOC(=O)c1c(NC(=O)CSc2nnc(CNC(=O)c3ccccc3F)n2C)sc2c1CCCCC2	i
O=C(CSc1nnc(-c2cc3ccccc3[nH]2)o1)Nc1ccc2c(c1)OCO2	i
CCOc1ccccc1NC(=O)N(C)CCc1noc(COc2ccc(Cl)cc2)n1	i
O=S(=O)(NC1CCCCC1)c1ccc(-c2nnc(C3CCC3)o2)o1	i
O=C(NC1CCCCC1)C1CCN(c2ccc3nncn3n2)CC1	i
O=C(Cn1c(CN2CCCCC2)nc2ccccc21)N1CCOCC1	i
Cc1noc2ncn(Cc3ccccc3)c(=O)c12	i
C=Cc1ccc(CN2C(=O)N(c3cccc(OC)c3)S(=O)(=O)c3ccccc32)cc1	i
CCc1onc(C)c1C1CCCN1C(=O)c1cc(C2CC2)on1 (centres undefined)	i
O=C(COc1ccc(-c2cnc3ccccc3n2)cc1)Nc1cc(F)ccc1F	i
CC1CCCN(C(=O)Cn2cnc3c(nc4n3CCCCC4)c2=O)C1 (centres undefined)	i
CCc1ccc(NCc2cc3ccc(OC)cc3n(CC(=O)Nc3ccc4c(c3)OCO4)c2=O)cc1	+
Cc1noc(-c2cccnc2NC(C)C)n1	i
Cc1nc2scc(C)n2c(=O)c1NC(=O)Cc1ccc(Cl)cc1	+
SMILES	Choline anaer gr
O=S(=O)(c1ccccc1)N1CCCC1c1ccc(Cl)cc1 (centres undefined)	i
COc1ccc(NC(=O)C2CCCN(S(=O)(=O)c3cc4c(cc3C)NC(=O)CO4)C2)cc1OC (centres undefined)	i
O=C(Nc1cnn(-c2ncc(N3CCSCC3)cn2)c1)C1CCOC1 (centres undefined)	i
CCCCC/C=C\C/C=C\CC1OC1C/C=C\CCCC(=O)O (centres undefined)	i
CC(C)=CCC/C(C)=C/CC/C(C)=C/CSCC(=O)O	+
Cc1cccc2cc3c(nc12)N(S(=O)(=O)c1ccc(C(C)(C)C)cc1)CC3	i
NC[C@@H]1O[C@H](C23CC4CC(CC(C4)C2)C3)Cc2c1ccc(O)c2O	+!
CC(C)NC(=O)CC1CCN(S(=O)(=O)c2ccc(Br)s2)CC1	i
Cc1nc2scc(C)n2c(=O)c1NC(=O)C(C)C	i
CCCCC/C=C\C/C=C\C/C=C\CCCCC(=O)O	+
CCN1CCN(c2ccc(NC(=O)c3ccccc3Cl)c(C(=O)O)c2)CC1	i
CN1CCc2c(sc(NC(=O)C3CC3)c2-c2nc3ccccc3s2)C1	i
CCC(=O)N1CCCC1C(=O)N1CCCN(C)CC1 (centres undefined)	+
CC/C=C\C/C=C\C/C=C\CCCCCCCCCCCC(=O)O	+
CCC1Cn2c(C(=O)NCCC(C)C)cc3cccc(c32)O1 (centres undefined)	i
CCC(=O)N1CCCN(S(=O)(=O)CC)CC1	i
OCC1O[C@H](O)C(Cl)C(O)C1O (some centres undefined)	i
CCCCCCC/C=C\CCCCCCCCC(=O)O	i
Cn1c(=O)n(C)c2cc(N3CCCC3)c(NC(=O)Nc3ccc4c(c3)OCCO4)cc21	+
Cn1cc(C(=O)NC2CCCC2)c2[nH]c(=O)n(-c3ccc(F)cc3)c(=O)c21	i
Cn1nnc(NCc2ccc(-c3ccc(Cl)cc3)o2)n1	i
CC[N+](CC)(CC)CCOc1ccc(/C=C/c2ccccc2)cc1	+!
Nc1nc(Cl)nc2c1ncn2[C@H]1C[C@H](O)[C@@H](CO)O1	i
